# Assay results taken from PubChem BioAssay AID2716 (Broad Institute, 2010).
# Values joined by “and” are separate entries in the source; they are usually repeats but may differ in a detail not shown here. Identical values can stand only once. Hit rate of the full screen: of about 320,000 compounds, about 3,300 (1%) were called active. The full list was thinned out, with actives kept by preference. Unmarked numbers belong to inactive results.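 Rule for the calls: active = every valid replicate shows activation above 250% relative to neutral control wells; inactive = the rest, any valid replicate at or below 250%.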
# Assay: restored growth of temperature-sensitive Mot1-301 yeast – S. cerevisiae, ATP luminescence, 38.5C, SUMOylation pathway inhibitor project, primary screen (AID 2716);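 note: OY570 slx delta 5 strain wells were the positive control but not used for scaling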
# Conditions: S. cerevisiae Mot1-301 growth rescue, at 18.8 µM, hits give high values, percent above DMSO median, 100 means doubled
row,Structure (SMILES),growth rescue
1,COC(=O)c1scc(C)c1NC(=O)CSc1ccc(Cl)cc1,-2.32%
2,O=C(CCNC(=O)c1ccc(Br)cc1)NCCCc1ccccc1,0.819%
3,COCCNC(=O)C(c1ccc(C)cc1)N(C(=O)CCC(=O)Nc1ccccn1)c1cccc(C)c1 (configuration not stated),451% (active)
4,O=C(NC1CCCCC1)c1ccc2c(=O)n(CC3CCCO3)c(=O)[nH]c2c1 (configuration not stated),2310% (active)
5,CCOc1ccc(C(=O)Nc2cccc(SC)c2)cc1,-2.04%
6,CCOC(=O)c1cnc2ccc(F)cc2c1Nc1ccc2c(c1)OCCO2,37%
7,O=C(Nc1nn(Cc2ccccc2F)cc1Br)c1cccs1,13%
8,COc1ccccc1CSc1ncc(-c2ccc([N+](=O)[O-])cc2)[nH]1,1260% (active)
9,COc1ccc(Cl)cc1NC(=O)CNc1ccccc1F,0.922%
10,Cc1cccc(C(=O)N[C@H](C(=O)NCc2cccs2)C(C)C)c1,14.3%
11,CSc1ccc(S(=O)(=O)NC2CCCCC2)cc1,5.7%
12,Cc1nnc(SCc2cc(=O)[nH]c(N3CCN(Cc4ccccc4)CC3)n2)s1,18.3%
13,CCCCN(C(=O)c1nn(C)c(=O)c2ccccc12)c1c(N)n(CCC)c(=O)[nH]c1=O,-14.8%
14,O=C(COc1cccc2c1CCNC2=O)NC1CCCCC1,-3.62%
15,CC(C)(C)Oc1ccccc1Nc1nc(NCCO)nc(N2CCCC2)n1,8.32%
16,CC(=O)N(c1ccc2oc(=O)sc2c1)S(=O)(=O)c1ccc(C)cc1,1.25%
17,COc1cccc(/C=N\Nc2nncc(-c3ccccc3)n2)c1,-1.53%
18,COc1ccccc1N1CCN(C(=O)C(=O)N/N=C/c2ccccc2F)CC1,490% (active)
19,CC1CC2=C(CC1/C=N/NC(N)=S)C(C)(C)CCC2 (configuration not stated),94.7%
20,CCOC(=O)C1CCN(C(=O)Cn2nc(C)c3c(C)n(-c4ccccc4)nc3c2=O)CC1,34.9%
21,COc1ccc(C(=O)OCC(=O)c2ccc(C)c(S(=O)(=O)N3CCOCC3)c2)cc1OC,625% (active)

row,Structure (SMILES),growth rescue
1,O=C1OCC2=C1C(c1ccccc1)CC(=O)N2c1cccc(F)c1 (configuration not stated),4.11%
2,Cc1cccc(NC(=O)CCn2c(=O)oc3ccccc32)c1,-12.1%
3,COc1ccccc1NC(=O)COc1ccc(C(=O)OCC(=O)N(C(C)C)C(C)C)cc1OC,38.2%
4,Nc1c(N(CCCO)C(=O)C2CCCC2)c(=O)[nH]c(=O)n1Cc1ccccc1,103%
5,CCCCNS(=O)(=O)c1ccc(S(=O)(=O)n2cnc3ccccc32)cc1,-2.08%
6,CCOC(=O)CCCCCC(=O)Nc1ccc2c(c1)CC(=O)N([C@@H](C)CO)C[C@H](C)[C@@H](CN(C)Cc1ccccc1)O2,-3.38%
7,CC(C)C[C@H](NC(=O)Nc1cccc(C(F)(F)F)c1)C(=O)O,-3.86%
8,COC(=O)c1cc(NC2c3ccccc3C(=O)N2c2ccc(Cl)cn2)cc(C(=O)OC)c1 (configuration not stated),-1.41%
9,Cc1ccc([C@@H]2CC=C(C(=O)O)[C@H](c3cccc(Cl)c3)N2S(=O)(=O)c2ccc(C)cc2)cc1,24.4%
10,CCCCNC(=O)c1ccccc1NC(=O)C1=C(C)OCCS1,548% (active)
11,Cc1ccc(NC(=O)CSc2nnc(CNC(=O)c3ccccc3F)o2)cc1,3.58%
12,CC(OC(=O)c1ccc(Cl)cc1O)C(=O)NCCC1=CCCCC1 (configuration not stated),17.1%
13,CCOc1cnc(-c2c(-c3ccccc3Cl)noc2C)o1,675% (active)
14,CCCCNC(=O)CSc1nc2n[nH]c(C)c2c(=N)n1-c1cccc(Cl)c1C,-7.38%
15,Cc1nn(CCOc2ccccc2)c(=O)n1-c1ccccc1F,1160% (active)
16,CNC(=O)c1cccc2nc3ccccc3nc12,16%
17,COc1c(C)cc(C(=O)C2CCCN(S(=O)(=O)c3c(C)noc3C)C2)cc1C (configuration not stated),-5.92%
18,CCN(CC)c1ccc(C(=O)OCC(=O)c2ccco2)cc1,-12.1%
19,CCOc1ccc(Cn2c(SCCCCC#N)nc3c2c(=O)n(C)c(=O)n3C)cc1OCC,395% (active)
20,CC(C)c1ccc(S(=O)(=O)NC2CCCC2)cc1,306%
21,CC(=O)c1cc(CN2CCC(n3nccc3NC(=O)c3ccccc3Cl)CC2)cs1,13.8%

row,Structure (SMILES),growth rescue
1,CCC(C)(C)NC(=O)C(c1ccc(OC)cc1)N(C(=O)CCC(=O)Nc1cc(C)on1)c1ccc(OC)cc1OC (configuration not stated),-19.3%
2,COC(=O)C1C(=O)CC(C)(O)C(C(=O)OC)C1c1ccc2c(c1)OCO2 (configuration not stated),-11.2%
3,O=C(NCCCN1CCOCC1)c1cn(-c2ccccc2)nc1-c1ccc(F)cc1,-27.9%
4,Cc1ccc(S(=O)(=O)N2[C@@H](c3ccc(Br)cc3)C(C(=O)O)=C[C@H]2CC2CCCC2)cc1,800% (active)
5,O=C(COc1ccccc1[N+](=O)[O-])N/N=C/c1ccc[nH]1,-23.4%
6,Cn1c(N)c(C(=O)COC(=O)c2ccccc2NCc2ccco2)c(=O)n(C)c1=O,72.4%
7,CCCC1(C(=O)OCC)NC(c2ccc(N(C)C)cc2)C2C(=O)N(c3ccc4c(c3)OCCO4)C(=O)C21 (configuration not stated),-0.477%
8,CC(NC(=O)c1ccc(Cl)cc1)C(=O)N1CCCCC1 (configuration not stated),434% (active)
9,O=Cc1ccc(Oc2cccc(C(F)(F)F)c2)nc1,554% (active)
10,CCc1nccn1S(=O)(=O)c1cccc([N+](=O)[O-])c1,1.13%
11,CC1CC(C)CN(C(=O)CCNC(=O)Cn2cnc3ccccc3c2=O)C1 (configuration not stated),0.101%
12,O=C(COC(=O)c1ccccc1O)NCc1ccco1,0.0433%
13,COc1ccc(OC)c(-n2cc3c(=O)n(C)c(=O)n(C)c3c2)c1,2.1%
14,COC(=O)c1cc(NC(=O)CC2C(=O)NCCN2C(=O)c2ccc(F)cc2)cc(C(=O)OC)c1 (configuration not stated),8.77%
15,Oc1c(Cl)cc(Cl)c(Cl)c1Cc1c(O)c(Cl)cc(Cl)c1Cl,482% (active) and 481% (active)
16,Cc1cn(C2C=CC(CO)O2)c(=O)[nH]c1=O (configuration not stated),-3.98%
17,O=C(c1cc(Cl)cc(Cl)c1)N1CCC(=O)N(C(COCc2ccccc2)Cc2ccccc2)CC1 (configuration not stated),-7.87%
18,Cn1c(=O)c2ccccc2n(CC(=O)Nc2ccc3c(c2)OCCO3)c1=O,0.839%
19,COCC(=O)Nc1cc(C(=O)OC)cc(C(=O)OC)c1,10%
20,Cc1ccc(OC(=O)c2c(C)nn(-c3ccccc3)c2C)cc1,-15.1%
